{"source": "PubChem BioAssay (NCI)", "note": "This is part of a sample that, as a whole, favours compounds with a hit. Of some 83,000 tested, about 20% had one in any assay.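 Growth was measured after 48 h exposure to one concentration of compound in 96-well plates. Values under 10 count as active.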 Unmarked numbers belong to inactive results. Calls of active or inactive are those of the source."}
{"tested_on": "MDA-MB-468 breast", "test": "NCI-60 one-dose screen, 48 h (100 = growth as untreated, 0 = no growth, -100 = all killed)", "settings": "10 µM unless noted"}
{"smiles": "C=C(C)[C@@H]1CC[C@]2(C(=O)NCCNCCNCCN)CC[C@]3(C)[C@H](CC[C@@H]4[C@@]5(C)CCC(=O)C(C)(C)[C@@H]5CC[C@]43C)[C@@H]12", "growth": "-49.1% [100 µM] (active)"}
{"smiles": "COc1cc(OC)c(/C=C/C(=O)c2ccc(Nc3ncnc4ccccc34)cc2)c(OC)c1", "growth": "-34.8% (active)"}
{"smiles": "N#Cc1c(-c2ccc(Cl)cc2)c(C#N)c2c(C#N)c(N)nn2c1N", "growth": "80.1%"}
{"smiles": "Cn1cc(-c2nn3cc(-c4cccnc4)nc3s2)c2cc(F)ccc21", "growth": "66.3%"}
{"smiles": "O=S(=O)(NCCNc1nccc(-c2c(-c3ccccc3)nc3sccn23)n1)c1ccc(O)cc1", "growth": "19.9%"}
{"smiles": "O=C(Nc1ccc(I)cc1)c1cccc([N+](=O)[O-])c1O", "growth": "2.17% (active)"}
{"smiles": "O=S(=O)(NCCNc1nccc(-c2c(-c3cccc(F)c3)nc3sccn23)n1)c1ccc(Cl)cc1", "growth": "64.5%"}
{"smiles": "NS(=O)(=O)c1ccc(Nc2nc(N/N=C/c3ccc4c(c3)OCO4)nc(Nc3ccccc3)n2)cc1", "growth": "46.4%"}
{"smiles": "COc1ccc(C(=O)N/N=C/c2cc(C(F)(F)F)ccc2Cl)cc1", "growth": "53.2%"}
{"smiles": "COC(=O)N1CCN(CCNCc2ccc(NC(=O)c3ccc(C)c(C#Cc4cnc5cccnn45)c3)cc2C(F)(F)F)CC1", "growth": "-8.93% (active)"}
{"smiles": "COc1cc(-c2csc(NC(=O)Nc3ccc(Cl)cc3)n2)cc(OC)c1OC", "growth": "13.5%"}
{"smiles": "CCc1n(Cc2ccc3ccccc3n2)cc[n+]1Cc1ccc2ccccc2n1", "growth": "-30.1% (active)"}
{"smiles": "O=C(O)C(O)C(O)C(=O)O.[NH-]C1CCCCC1[NH-].[Pt+2]", "note": "(stereo not given)", "growth": "95.5%"}
{"smiles": "C/C(=C\\CCc1ccoc1)CC/C=C(\\C)CCCN1CCC(CO)CC1", "growth": "14.5%"}
{"smiles": "CN(C)CCS(=O)(=O)Nc1cc(-c2ccc3ncc(C#N)c(Nc4ccc(F)c(Cl)c4)c3c2)cnc1Cl", "growth": "-77.8% (active)"}
{"smiles": "CC[C@H](C)[C@H]1NC(=O)[C@@H]([C@H](O)C(C)C)NC(=O)[C@@H](C)N(C)C(=O)[C@H](C)N(C)C(=O)[C@H](CC(C)C)NC(=O)[C@H](CC(C)C)N(C)C(=O)[C@H](C)N(C)C1=O", "growth": "-5.6% (active)"}
{"smiles": "CC1=C(C(=O)c2ccccc2)C(c2ccc3c(c2)OCO3)NC(=S)N1", "note": "(stereo not given)", "growth": "54.3%"}
{"smiles": "CCN(CC)CCCCNc1c2ccc(Cl)cc2nc2ccc(OC)cc12", "growth": "-42.7% (active)"}
{"smiles": "COc1cc(/C=C/C(=O)c2c(C)nc3ccccc3c2/C=C/c2ccc(C)cc2)cc(OC)c1OC", "growth": "18.9%"}
{"smiles": "NC1=CC(=O)C(=O)c2ccccc21", "growth": "86.8%"}
{"smiles": "CCCCOCCOCCOCc1cc2c(cc1Br)OCO2", "growth": "102%"}
{"smiles": "CSc1oc(C)nc1[P+](c1ccccc1)(c1ccccc1)c1ccccc1", "growth": "-4.41% (active)"}
{"smiles": "COc1ccc(-c2[nH]nc(N)c2-c2cc(OC)c(OC)c(OC)c2)cc1", "growth": "34%"}
{"smiles": "COc1ccccc1S(=O)(=O)Nc1ccc2c3c(cc(-c4ccoc4)nc13)C(=O)N2C", "growth": "39.7%"}
{"smiles": "CC1=C(C(=O)Nc2ccccc2)C(c2ccc3c(c2)OCO3)NC(=S)N1", "note": "(stereo not given)", "growth": "108%"}
{"smiles": "Cc1ccc(C)c(/C=C2\\CN(C(=O)OC(C)(C)C)C/C(=C\\c3cc(C)ccc3C)C2=O)c1", "growth": "57.3%"}
{"smiles": "NC[C@H](O)c1ccc(O)c(O)c1", "growth": "111%"}
{"smiles": "CCOc1cc(NC(=O)c2ccccc2)c(OCC)cc1N", "growth": "112%"}
{"smiles": "Cc1ccc(/C=C2\\SC(=S)N(c3ccc(F)cc3)C2=O)o1", "growth": "69.6%"}
{"smiles": "CCCCCCCN(CCCCCCC)C(=N)c1ccnc2ccccc12", "growth": "-83.5% (active)"}
{"smiles": "CCCc1cn(CC(=O)Nc2nc3ccccc3s2)nn1", "growth": "110%"}
{"smiles": "COc1ccc2c(CCCCC(c3ccccc3)c3ccccc3)c3[n+](cc2c1OC)CCc1cc2c(cc1-3)OCO2", "growth": "-75.3% (active)"}
{"smiles": "CN(C)CCCC(C#N)c1ccccc1", "note": "(stereo not given)", "growth": "108%"}
{"smiles": "CCCCSc1cc(C)nc(N)n1", "growth": "95.8%"}
{"smiles": "COc1cc(-c2nn(C(C)(C)C)cc2-c2ccnc(NCCCNS(=O)(=O)c3ccccc3)n2)ccc1Cl", "growth": "67.3%"}
{"smiles": "COc1ccc(-c2nn(-c3cccc(NC(=O)c4cc(C(F)(F)F)cc(C(F)(F)F)c4)c3)cc2-c2ccncc2)cc1Cl", "growth": "61.4%"}
{"smiles": "Clc1nc(Cl)c2ncn(CC3(Cn4cnc5c(Cl)nc(Cl)nc54)COC3)c2n1", "growth": "-60.7% (active)"}
{"smiles": "O=C(CCC(=O)N/N=C/c1ccccc1O)N/N=C/c1ccccc1O", "growth": "62.8%"}
{"smiles": "O=C(CC1(O)C(=O)Nc2c(Cl)ccc(Cl)c21)c1ccc(Cl)cc1Cl", "note": "(stereo not given)", "growth": "103%"}
{"smiles": "CC(c1ccccc1)n1ccnc1CO", "note": "(stereo not given)", "growth": "101%"}
